# Pf Dd2 growth: Plasmodium falciparum Dd2 growth inhibition; 4.3% of 120,000 active; P. falciparum Dd2 growth, SYBR Green, 72 h; Potency, µM (highest dose often 28.9 µM), inactives show top-dose activity, negative = inhibition, most hits filed as inhibitors; AID 1347417; active = well fitted inhibition curve with a large enough effect;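 note: plate controls were DMSO vehicle for no effect and reference drug for full effect; nearly all actives have a fitted effect of over 65% in size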
#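 Infected erythrocytes (Dd2, 0.3% parasitemia, 2.5% hematocrit final) are added to compound in RPMI-1640/Albumax II medium, grown 72 h at 37C in low oxygen, then lysed with saponin/Triton-X containing SYBR Green and read by fluorescence.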
# * = called active by the depositor; i = inactive; [ ] = dose if it differs, or a comment. This excerpt belongs to a sample that is enriched for hits. Potency is the fitted concentration of half-maximal effect.
SMILES,Pf Dd2 growth
CCOc1ccccc1C(=O)N1CC[C@@H]2CN(S(C)(=O)=O)[C@@H]2C1,i
CCc1cccc2c(C(CC(=O)NCc3ccc4c(c3)OCO4)c3ccc(OC)c(OC)c3)c[nH]c12 (configuration not stated),3.98µM*
Cn1ncc(N2CCC(CNC(=O)CCN3CCCC3=O)C2)cc1=O (configuration not stated),-5.3%
CC1CCCN(Cc2c(O)ccc3c(=O)c(Oc4ccccc4Cl)c(C(F)(F)F)oc23)C1 (configuration not stated),0.891µM*
CCOc1ccc2c(n1)CCN(C(=O)c1cnccn1)C2,28.0%
Cc1ccc(C(=O)NCCSc2c[nH]c3ccccc23)cc1C,6.5%
CC(=O)NCCNC(=O)[C@@H]1Cc2cn(Cc3cc(C)on3)c3cccc(c23)[C@H](CC(C)C)N1,i
COc1ccc(CNC(=O)CC[C@]23CC[C@](C)(O)C[C@H]2C(C)(C)C[C@@H]3NCc2ccccn2)cc1,7.94µM*
Cc1ccc(CN2CCSc3ccc(C(=O)NCc4ccc(OC(C)C)cc4)cc32)cc1,-23.6%
COc1ccc2[nH]cc(CCNC(=O)CN3CCCc4nc(C5CC5)ncc4C3=O)c2c1,i
CO[C@H]1C(=O)N(C2CCN(S(=O)(=O)c3cccc(F)c3)CC2)[C@H]1c1ccncc1,7.8%
Cc1nc2c(c(-c3ccc(O)cc3)n1)CN(Cc1ccccc1)CCC2,4.47µM*
Cc1cnc(CC2CCCN(C(=O)c3cccnc3)C2)n1Cc1ccc(F)cc1 (configuration not stated),i
Cn1cccc1C(=O)N1CCC(c2[nH]ncc2Cc2ccccc2)CC1,6.5%
CN1CCN([C@@H]2[C@H](O)[C@H](CO)O[C@@H]2CNS(=O)(=O)c2cccs2)CC1,23.8%
COc1ccccc1CNC(=O)C(C)C1CCOCC1 (configuration not stated),15.7%
COc1ccc(CNC(=O)[C@@H]2Cc3nc[nH]c3CN2Cc2ccc(CO)o2)cc1,i
COc1ccc(-c2noc(-c3cccn3CC(=O)NCc3ccc(F)cc3Cl)n2)cc1F,20.7%
CC(=O)N1CCc2nc(C(C)C)nc(-c3ccc(O)cc3)c2C1,-13.8%[44.1 µM]
C[S+](=O)([O-])N1CCn2c(nn(-c3ccncc3)c2=O)C1,0.6%[44.1 µM]
CN(Cc1cccc(OCC(O)CN2CCOCC2)c1)Cc1ccc2nonc2c1 (configuration not stated),-27.6%
OCCC1CN(c2cc(C(F)(F)F)ccn2)CCN1CC1CCCCC1 (configuration not stated),12.6µM*
OCC1(Cc2cccc(Cl)c2)CCCNC1 (configuration not stated),11.2µM*
CCNC(=O)N1CCc2nc(OCCOC)ccc2C1,27.7%
COc1ccc(OCc2nc(C)c(CCO)c(=O)n2CC(=O)Nc2ccccc2Cl)cc1,-1.0%
SMILES,Pf Dd2 growth
CCOc1cc(=O)n2c(c1C(=O)Nc1cccc(Cl)c1C)CCCC2,23.6%
Cc1cccnc1NC(=O)C1c2ccccc2C(=O)N(Cc2ccccc2)C12CCCC2 (configuration not stated),-28.6%
CC(=O)c1ccc(NC(=O)c2cc(S(=O)(=O)N3CCCCCC3)cn2C)cc1,7.6%
CCOc1cc(=O)n2c(c1C(=O)Nc1cccc(F)c1)CCCC2,-7.5%
O=C(c1ccccn1)N1CCC2(CC1)NC(=O)N(Cc1ccccc1Cl)C2=O,13.7%
COC(=O)CSc1nnc2n(-c3ccccc3)c(=O)c3c4c(sc3n12)COC(C(C)C)C4 (configuration not stated),33.7%
CCN(CC)S(=O)(=O)c1ccc(OC)c(NC(=O)c2sc3ccccc3c2Cl)c1,28.8%
CN(C)C[C@@H]1CN(Cc2ccccc2)C[C@H]1NC(=O)CCn1cccn1,30.7%
O=C1N2CCCC2CN1C1CCN(Cc2cccc(F)c2)CC1 (configuration not stated),7.1%[44.1 µM]
CN(CC(O)COc1cccc(CNCCc2ccc(F)cc2)c1)C1CCCCC1 (configuration not stated),3.98µM*
Cc1ccc(C2NC(=O)c3n[nH]c(-c4cccs4)c32)cc1 (configuration not stated),-2.2%
O=C(NCc1ccccc1)N1CCC(N(C(=O)C2CC2)C2CCOCC2)CC1,7.7%
Cc1ccc(C(=O)N2CCC3(CC2)N(C)C(=O)CS3(=O)=O)cc1F,23.6%
CN1c2cc(C(N)=O)ccc2C(=O)N2CCCCCC21 (configuration not stated),6.7%
Cc1cccc(-c2ccc3c(c2)C(=O)N2CC[C@H](NS(=O)(=O)c4cccs4)[C@H]2C(=O)N3)c1C,10µM*
N#Cc1ccc(CN2C3CCC2CN(C(=O)Nc2ccccc2F)C3)cc1,-2.3%
Cc1cc(C)c(C(=O)O)c(N2CCC3(CC2)C(C(=O)O)CC(=O)N3C)n1 (configuration not stated),-0.3%
CCCOc1ccc(C2c3c(-c4ccccc4O)n[nH]c3C(=O)N2CCc2ccccc2)cc1OCC (configuration not stated),4.47µM*
Cc1cc(C(F)(F)F)nn1CC(=O)N1CC(CO)C2(CCNCC2)C1 (configuration not stated),-3.6%
